# High-throughput results deposited in PubChem BioAssay by National Center for Advancing Translational Sciences (NCATS).
# DRD3 agonist: agonists of human D3 dopamine receptor; P35462; D3R DiscoveRx beta-arrestin cells, luminescence, 90 min; max activation, %; hit rate 0.58% among 410,000; in the data active = max activation above about 30%; also: 0% is about no effect
#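 Cells at 1500/well, incubated overnight, then treated with pinned compounds (dopamine as control) for 90 min at 37 degrees C. DiscoveRx reagent added for 30 - 60 minutes at room temperature; luminescence read.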
# D3 antag: blocks the human D3 dopamine receptor; max response, negative = inhibition, %; D3R cells, DiscoveRx beta-arrestin luminescence, antagonist mode; stronger effect = lower value; hit rate 2.5% among 360,000; in the data active = max response below about -50%; inconclusive = no clear call, values can overlap the other calls; also: % is scaled to controls: 0 for no effect and ±100 for the full control effect
#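 Cells plated overnight at 1500 cells/well, then exposed to library compounds with dopamine controls for 90 minutes at 37 degrees C. DiscoveRx reagent added for 30–60 minutes at room temperature; luminescence read, quantitative HTS format.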
# D1 antag: human D1 dopamine receptor antagonism; hit rate 3.2% among 360,000; activity change, negative = inhibition, % at 10 µM; HEK293 TREx D1 cells, calcium flux, dopamine EC80; stronger effect = lower value; P21728; in the data active = activity change below about -30%; also: % is scaled to controls: 0 for no effect and ±100 for the full control effect
# Target sequence (P21728 whole entry, looked up): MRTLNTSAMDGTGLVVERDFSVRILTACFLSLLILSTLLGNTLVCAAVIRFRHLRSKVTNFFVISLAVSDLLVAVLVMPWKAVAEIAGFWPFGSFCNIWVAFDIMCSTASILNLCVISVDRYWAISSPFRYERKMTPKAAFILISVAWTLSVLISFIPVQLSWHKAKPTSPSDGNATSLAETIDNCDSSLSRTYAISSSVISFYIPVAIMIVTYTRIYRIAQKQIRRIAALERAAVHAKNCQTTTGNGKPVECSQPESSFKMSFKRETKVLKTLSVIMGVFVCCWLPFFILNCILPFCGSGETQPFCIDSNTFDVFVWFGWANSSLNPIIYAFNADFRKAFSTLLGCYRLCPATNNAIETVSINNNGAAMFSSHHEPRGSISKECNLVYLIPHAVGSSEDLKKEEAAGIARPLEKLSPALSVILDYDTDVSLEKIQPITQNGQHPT
#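 Inducible Hek293 Trex D1 cells (tetracycline, overnight, 30 C). Calcium dye 30–90 min RT. Antagonist mode: EC80 dopamine added after 180 s compound read.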
# D1 agonist: agonists of human D1 dopamine receptor; activation, % at 2 µM; hit rate 1% among 360,000; HEK293 T-REx D1 cells, calcium flux, agonist mode; in the data active = activation above about 30%; also: 0% is about no effect
#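 Agonism was scored from calcium flux recorded over 180 s (1 read/s) after pintool compound addition, following a 10-cycle baseline. Cells were inducible force-coupled HEK293 TREx D1, plated overnight at 30 C and loaded with no-wash calcium dye.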
# D1 potentiator: human D1 dopamine receptor positive modulation; P21728; HEK293 TREx D1 cells, calcium flux, dopamine EC20 potentiation; potentiation, % at 10 µM; hit rate 0.036% among 360,000; in the data active = potentiation above about 30%; also: 0% is about no effect
# * hit, by the source's call; ? = inconclusive; . = no result given. This is a sample that favours compounds with a hit; in the whole collection about 6% have one here.
SMILES,DRD3 agonist,D3 antag,D1 antag,D1 agonist,D1 potentiator
COc1cc(C)nc(NCc2ccccc2)n1,-5,7,3,4,-3
Cc1[nH][nH]c(=O)c1C(c1ccc(-c2ccc(Cl)cc2Cl)o1)c1c(C)[nH][nH]c1=O,.,.,-1,55*,-2
Cc1c(N2C(=O)c3cccc4cccc(c34)C2=O)c(=O)n(-c2ccccc2)n1C,-6,-9,-18,1,-4
CSc1ccc(CN2CCN(Cc3ccccc3)C(CCO)C2)cc1 (centres undefined),-23,?,-5,1,2
NS(=O)(=O)c1ccc(NC(=O)/C=C/c2ccc(S(=O)(=O)NCc3ccco3)cc2)cc1,-25,-3,-43*,5,-5
O=C(Cn1ncc2c3ccccc3n(Cc3cccc(Cl)c3)c2c1=O)Nc1ccc(F)cc1F,-6,.,-13,7,-2
CNC(=O)/C(C#N)=C\c1ccc(CNS(=O)(=O)c2ccc(Cl)cc2)o1,5,-7,-69*,1,-4
COc1cccc(CNC(=O)c2c(C)oc3nc(C)nc(N4CCOCC4)c23)c1,-11,.,14,0,1
Cc1sc2nc(SCC(=O)N3CCCC3)[nH]c(=O)c2c1C,-8,-19,-34*,-2,18
COc1ccc2[nH]c3c(Cl)ncnc3c2c1,-2,-7,1,1,0
NC(CO)c1csc(Nc2ccc(C(F)(F)F)cn2)n1 (centres undefined),8,0,.,.,.
c1nc(N2CCCC2)c2[nH]cnc2n1,1,8,-7,0,-3
Cc1ccc(-n2ncc3c(NCCc4ccccc4)ncnc32)cc1C,-1,.,-59*,6,-4
Cc1cccc(C)c1-n1nnnc1C(c1cc2ccccc2o1)N1CCN(C/C=C/c2ccccc2)CC1 (centres undefined),-18,-74*,.,.,.
Cc1ccc(N2CC(NC(=O)c3ccc4c(c3)OCO4)CC2=O)cc1 (centres undefined),-1,.,.,-5,3
COc1ccc(C(c2nnnn2CCc2ccccc2)N2CCN(C3CCCC3)CC2)cc1 (centres undefined),0,-85*,14,1,0
Nc1c(C(=O)Nc2nccs2)sc2nc(-c3cccs3)cc(C(F)(F)F)c12,-4,17,5,116*,0
COc1ccccc1N1CCN(C(CNC(=O)C(=O)NCCCN(C)C)c2cccnc2)CC1 (centres undefined),2,.,-21,4,-5
CCCn1c(=O)c2sccc2n2c(CCCC(=O)N3CCN(c4cccc(Cl)c4)CC3)nnc12,13,.,6,2,-4
CCC1CCCCN1C/C=C/c1ccccc1[N+](=O)[O-] (centres undefined),-27,-55*,5,2,1
Nc1nc2c(c(=O)[nH]1)N(C=O)C(CNc1ccc(C(=O)N[C@@H](CCC(=O)O)C(=O)O)cc1)CN2 (some centres undefined),13,.,.,.,.
CC(=O)Nc1ccc(NC(=O)c2cc(=O)c3cc(C)c(C)cc3o2)cc1,2,-14,4,2,2
CCc1ccc(OCCCSc2nc(-c3ccc(C(C)(C)C)cc3)nc3cc(=O)[nH]n23)cc1,5,.,6,1,3
CCOc1cc(/C=C2/NC(=O)NC2=O)cc([N+](=O)[O-])c1O,-20,-86*,-3,1,4
O=C(CSc1cn(CCNC(=O)c2cccc(C(F)(F)F)c2)c2ccccc12)Nc1ccc2c(c1)OCCO2,11,.,-4,0,-4
SMILES,DRD3 agonist,D3 antag,D1 antag,D1 agonist,D1 potentiator
Cc1nc2ccc(S(=O)(=O)NCC(=O)N3CCN(c4ccccc4)CC3)cc2s1,2,4,-39*,1,-5
Cc1csc(NC(=O)CSc2ccc(-c3ccccn3)nn2)n1,5,-23,-98*,-3,1
COc1cc(OC)cc(-c2c(-c3cccs3)c3cc(Br)ccc3n2C)c1,5,-30,.,-1,-6
CCCc1cc(-c2n[nH]c(=S)n2CC)cs1,1,5,-15,2,-12
Clc1ccc(OCCCNCc2ccccc2)c(Br)c1,-21,-79*,-4,93*,-8
Cc1ccc(S(=O)(=O)N(CC(O)CN2CCCC2)c2ccccc2)cc1 (centres undefined),-25,?,-22,1,-5
